± gives the standard deviation.
Key:
Conditions in all cases: modulator concentration 10 µM
[1] = test system: RAW-Dual (murine macrophage reporter line); experiment: NF-kB reporter (SEAP) activity fold change vs agonist alone; higher = enhanced NF-kB activity
Procedure, shortened: (§1)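 Compound reached 10 μM final in each well by pin transfer, onto RAW-Dual murine macrophage reporter cells seeded at 50 000 per well in 384-well plates. After 1 hour at 37 °C, the cells were stimulated overnight with a PRR agonist. SEAP in the supernatant was read with QUANTI-Blue at 620 nm absorbance for NF-κB, and Lucia luciferase was read with QUANTI-Luc luminescence for IRF. Each signal was turned into fold change against the mean agonist-only control on the same plate, and two replicate plates were averaged with propagated errors.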

[2] = test system: RAW-Dual (murine macrophage reporter line); experiment: IRF reporter (Lucia luciferase) activity fold change vs agonist alone; higher = enhanced IRF activity
Procedure, shortened: as §1

[3] = test system: RAW-Dual (murine macrophage reporter line); experiment: viability score (confluency relative to resting cells, overnight) (fraction); higher = more viable, active = viable (0.7 or more)
Procedure, shortened: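 Overnight exposure to 10 μM final compound was carried out on RAW-Dual macrophages in 384-well plates. IncuCyte software generated two confluency masks over all wells imaged with IncuCyte. The viability score gives confluency in relation to resting cells. A compound met the cutoff if each mask exceeded 70% of resting cells.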

[4] = agonist: CpG ODN 1826 0.5 ug/mL

Row | SMILES | NF-kB reporter [1, 4] | NF-kB reporter ([1]; agonist: LPS 0.1 ug/mL) | NF-kB reporter ([1]; agonist: MPLA […]) | IRF reporter ([2]; agonist: 3'3'-cGAMP 10 ug/mL) | IRF reporter ([2]; agonist: LPS 0.1 ug/mL) | IRF reporter ([2]; agonist: MPLA […]) | viability score [3]
1 | Nc1nc(=O)[nH]cc1F | 0.84 ± 0.12 | 1.07 ± 0.085 | 1.08 ± 0.11 | 1.02 ± 0.049 | 1.23 ± 0.071 | 1.33 ± 0.11 | 1.01 (active)
2 | O=C(NCC1(O)CCOc2ccccc21)c1ccccc1C(F)(F)F (configuration not stated) | 1.85 ± 0.095 | 1.31 ± 0.24 | 1.95 ± 0.67 | 0.687 ± 0.44 | 0.669 ± 0.34 | 0.721 ± 0.084 | 0.574 (inactive)
3 | Cc1c(C)n2c3c(=O)n(Cc4ccccc4F)c(=O)n(C)c3nc2n1CCCN1CCOCC1 | 0.843 ± 0.062 | 1.1 ± 0.087 | 0.958 ± 0.052 | 1.11 ± 0.089 | 1.06 ± 0.14 | 1.05 ± 0.37 | 1.01 (active)
4 | Cc1ccc(S(=O)(=O)n2nc(C)c(C)c2C)cc1C | 0.929 ± 0.047 | 1.11 ± 0.11 | 1.05 ± 0.068 | 1.07 ± 0.068 | 1.2 ± 0.16 | 1.26 ± 0.34 | 1.01 (active)
5 | COC(=O)C1=CN(CC2CCCO2)C=C(C(=O)OC)C1c1ccc(F)cc1 (configuration not stated) | 1.06 ± 0.065 | 0.875 ± 0.069 | 1.22 ± 0.063 | 0.886 ± 0.062 | 0.95 ± 0.046 | 0.961 ± 0.13 | 0.996 (active)
6 | O=C(COCc1ccccc1)NC1CCC(F)(F)CC1 | 0.891 ± 0.068 | 1.03 ± 0.14 | 0.777 ± 0.057 | 0.643 ± 0.036 | 1.1 ± 0.069 | 1.02 ± 0.36 | 1.01 (active)
7 | Cl.N=c1ccn2c(n1)OC1C(O)C(CO)OC12 (configuration not stated) | 1.41 ± 0.38 | 1.17 ± 0.17 | 1.16 ± 0.073 | 0.696 ± 0.026 | 1.15 ± 0.18 | 0.959 ± 0.091 | 0.733 (active)
8 | CC(C)c1ccc(NC(=O)C2CCCCC2C(=O)O)cc1 (configuration not stated) | 1.19 ± 0.074 | 1.06 ± 0.07 | 0.994 ± 0.071 | 0.93 ± 0.031 | 1.51 ± 0.1 | 1.24 ± 0.12 | 0.996 (active)
9 | Cc1oncc1C(=O)NCc1cc(C2CC2)n(C)n1 | 0.927 ± 0.087 | 0.954 ± 0.12 | 0.975 ± 0.065 | 0.946 ± 0.04 | 0.982 ± 0.072 | 0.921 ± 0.24 | 0.997 (active)
10 | Cc1ccc(O)c([C@H](CCN(C(C)C)C(C)C)c2ccccc2)c1.O=C(O)[C@H](O)[C@@H](O)C(=O)O | 0.67 ± 0.061 | 0.881 ± 0.081 | 1.26 ± 0.089 | 0.656 ± 0.042 | 0.951 ± 0.051 | 0.729 ± 0.073 | 0.979 (active)
11 | COc1c(Cl)cc(C(=O)Nc2cccc(NC(=O)c3ccco3)c2)cc1Cl | 1.15 ± 0.098 | 1.01 ± 0.056 | 0.682 ± 0.043 | 0.858 ± 0.022 | 1.1 ± 0.11 | 0.956 ± 0.29 | 1.01 (active)
12 | Cc1nc2c(ccc3ccccc32)c(O)c1CN1CCCC1 | 0.283 ± 0.029 | 0.968 ± 0.076 | 0.95 ± 0.044 | 0.882 ± 0.073 | 1.06 ± 0.11 | 0.808 ± 0.17 | 1 (active)
13 | CCN(CCCc1ccccc1)CCCc1ccccc1.O=C(O)CC(O)(CC(=O)O)C(=O)O | 1.32 ± 0.057 | 1.4 ± 0.11 | 2.08 ± 0.29 | 0.265 ± 0.014 | 0.448 ± 0.079 | 0.468 ± 0.11 | 0.991 (active)
14 | O=C(C=Cc1ccco1)Nc1ccc(C(=O)O)cc1NC(=O)C=Cc1ccco1 | 0.691 ± 0.069 | 1.11 ± 0.061 | 0.932 ± 0.056 | 0.884 ± 0.028 | 1.27 ± 0.19 | 0.976 ± 0.27 | 1.02 (active)
15 | O=C(NC(=S)Nc1ccc2[nH]c(=O)[nH]c2c1)c1ccc(F)cc1 | 0.943 ± 0.095 | 1.03 ± 0.066 | 0.933 ± 0.064 | 0.927 ± 0.032 | 1.26 ± 0.13 | 1.05 ± 0.16 | 1.01 (active)
16 | O=S(=O)(N=Cc1c(O)ccc2ccccc12)c1cccs1 | 1.05 ± 0.23 | 1 ± 0.079 | 0.876 ± 0.12 | 0.74 ± 0.022 | 0.988 ± 0.15 | 0.992 ± 0.2 | 0.999 (active)
17 | O=C(NCC(O)c1ccc(C(F)(F)F)cc1)c1cc(Br)cs1 (configuration not stated) | 0.931 ± 0.047 | 0.981 ± 0.077 | 0.865 ± 0.043 | 1.14 ± 0.058 | 1.21 ± 0.077 | 1.22 ± 0.14 | 0.66 (inactive)
18 | O=C(O)c1cc(NC(=O)c2ccc(Cl)c([N+](=O)[O-])c2)cc(C(=O)O)c1 | 1.08 ± 0.11 | 0.973 ± 0.064 | 1.02 ± 0.045 | 1.03 ± 0.19 | 1.04 ± 0.088 | 1.08 ± 0.17 | 1 (active)
19 | Cl.O=C(c1ccc(OCCN2CCCCC2)cc1)c1c(-c2ccc(O)cc2)sc2cc(O)ccc12 | 0.106 ± 0.015 | 1.14 ± 0.27 | 2.12 ± 0.12 | 0.55 ± 0.023 | 0.901 ± 0.24 | 1.5 ± 0.18 | 0.254 (inactive)
20 | O=C(Nc1ccc(NS(=O)(=O)c2ccc(Cl)cc2)cc1)c1ccccc1 | 1 ± 0.082 | 1.03 ± 0.091 | 0.911 ± 0.07 | 0.977 ± 0.03 | 1.26 ± 0.091 | 0.955 ± 0.3 | 1.02 (active)
21 | O=C(NCC1(O)Cc2ccccc2C1)c1cccc(Br)c1 | 1.09 ± 0.055 | 1.02 ± 0.093 | 1.03 ± 0.15 | 1.05 ± 0.069 | 1.2 ± 0.11 | 1.32 ± 0.1 | 0.677 (inactive)

Source: the supplement of paper PMC10646978
